From PubChem BioAssay (NCI)
“And” between values parts separate entries of the source, which are not always exact repeats. Equal values may be shown once. Compounds without any hit were thinned out: in the full panel of roughly 83,000, 20% have a hit.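 Interpretation: 100, growth as untreated; towards 0, rising growth inhibition; 0, no net growth; 0 to -100, cell death. Compounds scoring below 10 were considered active.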 A number with no mark means an inactive call. The source made the active and inactive calls.

System: HCT-116 colon
Assay: NCI-60 one-dose screen, 48 h (100 = growth as untreated, 0 = no growth, -100 = all killed)
Details: 10 µM
Protocol: Growth inhibition of the HCT-116 human tumor cell line is measured as a screen for anti-cancer activity. Cells are grown in 96 well plates and exposed to the test compound for 48 hours. Compounds are tested at a single concentration, which is 10^-5 M for most compounds. The reported endpoint is percent growth (GI% or GIPRCNT), where numbers from 0 - 100% represent growth inhibition, and numbers from -100% - 0 represent cell death. For example, a value of 40 represents 60% growth inhibition. A value of 0 means no net growth occurred over the course of the experiment. A value of -40 indicates 40% of cells at the beginning of the experiment died by the end of the experiment. A value of -100 means all cells are dead at the end of the experiment.
NCI-60 Human Tumor Cell Lines Screen was performed using the standard one-dose NCI protocol, which is described in more detail at https://dtp.cancer.gov/discovery_development/nci-60/default.htm.
Compounds with GIPRCNT values below 10 were considered active. Activity score was based on GIPRCNT using the following formula: […]
Score is 0 for GIPRCNT values of 100 or above, 50 for GIPRCNT values of 0, and 100 for GIPRCNT values of -100.

For `COc1ccc(C(=O)/C=C/c2ccc(OCc3ccc(Cl)cc3)cc2)cc1OC`, which growth is on record?
The growth was 90.2%.

How did the growth turn out when `CC(=O)/C=C/c1ccc(OCc2ccc(Cl)cc2)cc1` was run?
The growth was 90.5%.

Same assay, conditions: 10 µM unless noted

Which growth does the source give for `Cc1ccc(-c2nc3nc(-c4ccccc4)nc(N4CCCNCC4)c3o2)cc1` here?
Its growth is -71.4% (active).

Which growth does the source give for `CCCCCCCCCCCCCCCCCCOc1cccc(CC(=O)OCC[N+](CC)(CC)CC)c1` here?
The growth was 51.7%.

`CCN1C(=O)N(c2ccccc2)C2NC(=S)N(/N=C/C=C/c3ccccc3)C21` (stereo not given) was tested. Which growth did it give?
Its growth is 2.69% (active).

`C[C@@H]1CC[C@@H]2[C@@H]1[C@H](OC(=O)/C=C/c1ccccc1)[C@]1(c3ccccc3)C[C@@H](NC(=O)CO)[C@@]2(C)O1` was tested. Which growth did it give?
The growth was 100%.

Which growth does the source give for `C=C(C)[C@@H]1CC[C@]2(C(=O)N3CCN(C)CC3)CC[C@]3(C)[C@H](CC[C@@H]4[C@@]5(C)CC(CCCNC(C)=O)(CCCNC(C)=O)[C@H](OC(C)=O)C(C)(C)[C@@H]5CC[C@]43C)[C@@H]12` here?
The growth was 90.7%.

Which growth does the source give for `N#CC1C(=O)c2ccccc2C1c1ccccc1` (stereo not given) here?
The growth was 105% and 101%.

How did the growth turn out when `Cn1ccnc1CN1CCSC(C(=O)Nc2ccccc2)C1` (stereo not given) was run?
Its growth is 96.2%.

Which growth does the source give for `C=C1CCC2C3(C)COC(c4ccc(NC(C)=O)cc4)OC3CCC2(C)C1C/C=C1/C(=O)OCC1O` (stereo not given) here?
Its growth is 34.1%.

For `COc1cc2cc(NCc3ccncc3)nc(C)c2cc1OC`, which growth is on record?
Its growth is 93.1%.

Which growth does the source give for `Clc1ccc(CNc2ccc3nc(CCC4CCCCC4)[nH]c3c2)cc1` here?
Its growth is 36.2%.

For `C[N+]1=C(/C=C\C=C\c2ccccc2)C(C)(C)c2ccccc21`, which growth is on record?
The growth was 14.3%.

Which growth does the source give for `C=C1C(=O)O[C@H]2[C@H]1CC/C(COC(=O)NCc1ccc(Cn3c(=O)sn(CCCI)c3=O)cc1)=C\CC[C@@]1(C)O[C@@H]21` here?
The growth was -52% (active).

With `COc1cc2c(cc1OCCCOC1=C=C=C(c3ccc4c(c3)c3cc(-c5ccc(OCCCOc6cc7c(cc6OC)C(=O)N6CCC[C@H]6C=N7)cc5)ccc3n4S(=O)(=O)c3ccc(C)cc3)C=C1)N=C[C@@H]1CCCN1C2=O` as the compound, how does the growth read?
The growth was 136% and 11.4%.

`Fc1ccc(NC(c2ccc(F)cc2)C2CCN(CCCCc3ccccc3)CC2)cc1` (stereo not given) was tested. Which growth did it give?
Its growth is -55.4% (active).

With `C=C1CC[C@@H]2[C@](C)(COC(C)=O)[C@H](OC(C)=O)CC[C@@]2(C)[C@@H]1CC(Nc1ccc(S(=O)(=O)Nc2nccs2)cc1)C1=CCOC1=O` (stereo not given in full) as the compound, how does the growth read?
The growth was -30.4% (active).

With `CN(C)CCCn1c2c(c3ccc(N4CCNCC4)cc3c1=O)C(=O)c1ccccc1-2` as the compound, how does the growth read?
The growth was -89.1% (active).

How did the growth turn out when `COc1cc(NC2CCCCC2O)c2nc(-c3ccc(Cl)cc3)ccc2c1` (stereo not given) was run?
Its growth is 69.6% and 77.2%.

With `COCCOc1cc2ncnc(N3CCN(S(=O)(=O)c4ccccc4Cl)CC3)c2cc1OCCOC` as the compound, how does the growth read?
The growth was 89.7%.

`COc1cc(OC)cc(-c2ccc(-c3ccc(C(=N)N)cn3)s2)c1` was tested. Which growth did it give?
The growth was -12.6% (active).

For `CCOC(=O)c1c(-c2ccc(C)cc2)c(C#N)c(=O)n(-c2cccc(C(F)(F)F)c2)c1N`, which growth is on record?
The growth was 103%.

For `CCOC(=O)C1=C(C)NC(=O)NC1c1c(Cl)n(-c2ccccc2)c2ccccc12` (stereo not given), which growth is on record?
Its growth is 69.1%.

How did the growth turn out when `O=c1cc(N/N=C/c2ccc(F)cc2)c2cc(Cl)ccc2[nH]1` was run?
Its growth is 84.1%.

How did the growth turn out when `CC(=O)Nc1c(I)c(NC(C)=O)c(I)c(C(=O)O)c1I` was run?
The growth was 110% and 93%.

With `CCCCC#Cc1c(/C=C(\CCCC)SCC)n(C)c(=O)[nH]c1=O` as the compound, how does the growth read?
The growth was 88.3%.

Which growth does the source give for `O=C(CC1(O)C(=O)Nc2ccc(Br)cc21)c1ccc(Cl)cc1` (stereo not given) here?
Its growth is 98%.

Which growth does the source give for `COc1ccc(/C=N/C2=C(C#N)C(c3ccccc3)c3c(ccc4ccccc34)O2)cc1` (stereo not given) here?
Its growth is 24.8%.

How did the growth turn out when `Cc1nnc(NS(=O)(=O)c2ccc(N=Nc3ccc(N)nc3N)cc2)s1` was run?
Its growth is 99.7% and 103%.

With `N#CC(Cc1cccc2ccccc12)c1cc2ccccc2[nH]1` (stereo not given) as the compound, how does the growth read?
Its growth is 83.7%.

With `O=C1C=C(Nc2ccccc2)c2ncccc2C1=O` as the compound, how does the growth read?
Its growth is -87.9% (active).

`O=C(Cc1ccc(F)cc1)c1ccccc1` was tested. Which growth did it give?
Its growth is 103%.

`COc1ccc(C(c2cc(OC)c(OC)c(OC)c2)n2ccnc2)cc1O` (stereo not given) was tested. Which growth did it give?
Its growth is 6.88% (active).

`COc1ccc(Cl)cc1Nc1nc(C(F)(F)F)ccc1C(=O)N/N=C/c1ccc(N(C)C)cc1` was tested. Which growth did it give?
Its growth is 80.3%.

For `COc1cc(/C=C/C(=O)c2ccc(NC(=O)CSc3nnc(-c4cc(-c5ccccc5)nc5ccccc45)n3-c3ccccc3)cc2)cc(OC)c1OC`, which growth is on record?
The growth was 79%.

`O=C(CCl)n1nnnc1Cc1ccccc1` was tested. Which growth did it give?
Its growth is 102%.

With `CN1CCN(C(=O)OCc2nc3c(N4CCOCC4)nc(Cl)nc3n2C)CC1` as the compound, how does the growth read?
Its growth is -88.5% (active).

Which growth does the source give for `N#C/C(=C\c1ccc(Br)cc1)n1nnc2c(F)cccc21` here?
The growth was -27.5% (active).

Same assay, conditions: 100 µM

How did the growth turn out when `COc1ccc(C(=O)/C=C/c2ccc(OCc3ccc(Cl)cc3)cc2)cc1OC` was run?
Its growth is -25.8% (active).

`CC(=O)/C=C/c1ccc(OCc2ccc(Cl)cc2)cc1` was tested. Which growth did it give?
Its growth is 46.1%.
